Screening data as filed in PubChem.
Cycloheximide cs = counter-screen hit for Shiga toxin inhibitors, cycloheximide; cell reporter, cycloheximide protein synthesis inhibition counterscreen; 300,000 tested, 12% active; AID 2314; max response, %; in the data active = max response mostly above about 13%, no sharp cut-off; inactive = mostly below about 14%; also: read at 38.3 µM for the half of the compounds with a filed dose
AmpC inh no detg = inhibitors of E. coli AmpC beta-lactamase without detergent | P00811 | AmpC nitrocefin hydrolysis, absorbance 480 nm, 0.0001% Triton | Potency, µM (doses to about 57.1 µM), hits mostly inhibitors | 330,000 tested, 0.52% active; also: nearly all actives have a fitted effect of over 20% in size
Target sequence (P00811 whole entry, looked up): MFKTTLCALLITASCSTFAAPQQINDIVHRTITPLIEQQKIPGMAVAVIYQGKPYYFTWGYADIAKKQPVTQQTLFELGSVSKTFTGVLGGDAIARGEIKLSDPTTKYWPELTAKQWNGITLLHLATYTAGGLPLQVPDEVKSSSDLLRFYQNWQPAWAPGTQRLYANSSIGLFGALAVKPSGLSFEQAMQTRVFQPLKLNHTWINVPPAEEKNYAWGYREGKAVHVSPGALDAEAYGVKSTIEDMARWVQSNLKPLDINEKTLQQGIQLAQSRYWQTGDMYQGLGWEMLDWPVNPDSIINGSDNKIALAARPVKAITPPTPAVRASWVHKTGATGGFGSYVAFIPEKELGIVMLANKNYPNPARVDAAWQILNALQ
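AmpC (5.3 nM in the dispensed reagent) in 20 mM phosphate pH 7.0 with 0.01% (detergent screen) or 0.0001% Triton X-100 was preincubated with compounds for 15 min at room temperature. Nitrocefin was then added from an 800 uM solution, and hydrolysis was followed at 480 nm.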
SARS PLP yeast = blocks SARS-CoV papain-like protease in a yeast assay; AID 485353; S. cerevisiae expressing SARS-CoV PLpro, growth rescue; 330,000 tested, 0.19% active; Potency, µM (top dose mostly 32.9 µM), actives largely listed as activators; calls by dose curve; also: nearly all actives have a fitted effect of over 55% in size
AMA1-RON2 inh = inhibitors of Plasmodium falciparum AMA1-RON2 interaction; AlphaScreen AMA1-biotinylated RON2 peptide binding; 360,000 tested, 0.2% active; Potency, µM (doses to about 58.2 µM), actives largely listed as inhibitors; AID 720542; also: nearly all actives have a fitted effect of over 45% in size
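AMA1 (3D7) with his tag at 25 nM final met compounds first, then biotinylated RON2 peptide at 25 nM; detection used donor plus acceptor beads, 10 µg/mL apiece, read by AlphaScreen after 30 min at room temperature.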
AmpC detergent = AmpC beta-lactamase inhibition with detergent present; AmpC hydrolysis of nitrocefin, absorbance 480 nm, 0.01% Triton; AID 485294; Potency, µM (highest dose often 114 µM), actives largely listed as inhibitors; 370,000 tested, 0.041% active; P00811; also: nearly all actives have a fitted effect of over 25% in size
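20 mM phosphate pH 7.0 + 0.01% (detergent screen) or 0.0001% Triton X-100; 5.3 nM AmpC reagent; cpd preinc 15 min RT; nitrocefin (800 uM stock) to start; A480 q20 s × 4 min; Activity was normalised to no-enzyme and no-compound control wells.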
Shiga inhibitor = inhibitors of Shiga toxin in Vero cells | AID 2315 | 290,000 tested, 9.2% active | inhibition, % at 38.7 µM | Vero cells, Shiga toxin protein synthesis inhibition reporter; in the data active = inhibition mostly above about 28%, no sharp cut-off; inactive = mostly below about 43%
A number is an active result; . = inactive; ? = inconclusive; / = no result shown; + = active, no number; [ ] = dose if it differs, or a comment. Only a selection was taken, and hits are over-represented in it overall. Unless noted, calls follow the shape of the dose curve; as a rule, active = well fitted curve in the direction sought with a large enough effect; inconclusive = small, poorly fitted or top-dose-only effect, or another doubt; inactive = no such curve, though single readings can be large; an effect the other way counts as inactive or inconclusive.

SMILES	Cycloheximide cs	AmpC inh no detg	SARS PLP yeast	AMA1-RON2 inh	AmpC detergent	Shiga inhibitor
CCN1CCN(c2ccc(NC(=O)c3ccc(F)cc3)cc2Cl)CC1	30	.	.	.	.	43
Cn1c(SCC(=O)c2ccc(F)cc2)ncc(C(=O)Nc2ccccc2)c1=O	/	.	/	.	?	/
O=C(N/N=C/c1ccncc1)NC1CCCCC1	.	.	.	.	.	.
Cc1c(C(=O)NCCC2=CCCCC2)cccc1[N+](=O)[O-]	35	.	.	.	?	94
COCCOC(=O)c1c(C)oc2ccc(OCc3cc(C(=O)OC)oc3C)cc12	.	.	.	.	.	.
O=C1N=c2ccccc2=C1c1sc(NS(=O)(=O)c2ccccc2)nc1O	.	.	.	.	.	.
COc1ccc(C(=O)COc2ccc(C)cc2NC(C)=O)cc1	48.7	.	.	.	.	96.4
Cc1c(C(=O)Nc2cccc([N+](=O)[O-])c2)csc1-c1ccccc1	46	.	.	.	.	83
COc1ccc2c(c1)c1ccccc1n2C	.	.	.	.	.	.
COc1ccc(OC)c(NC(=O)CSc2nc3scc(C)c3c(=O)[nH]2)c1	.	.	.	.	.	.
O=C(Nc1cccnc1)c1ccc(Br)s1	31	.	.	.	.	105
CCn1c(SCc2ccccc2Cl)nc(=O)c2c(C(=O)OC)cc(C3CC3)nc21	/	/	/	/	.	/
Cc1ccc(C(=O)Nc2nc(-c3nnn(-c4cccc(C(F)(F)F)c4)c3C)ns2)cc1	/	/	/	/	.	/
CSc1nsc(SCC(=O)Nc2ccccc2C(N)=O)n1	11	.	.	.	.	38
COc1ccc(C(=O)c2coc3c2C(=O)C(=O)c2ccccc2-3)cc1	33.0	.	.	.	.	75.7
COc1ccc(-c2cnn3c4c(c(C)nc23)CCN4C(C)C)cc1OC	26.8	.	.	.	.	47.0
Cc1sc2ncnc(NCCCn3ccnc3)c2c1C	.	.	.	.	?	.
COCCCNC(=O)c1ccc(CN2CCc3ccccc3C2)cc1	.	.	.	.	.	.
CN(Cc1c(C(=O)N/N=C/c2cccc(F)c2)nnn1-c1nonc1N)c1ccccc1	.	.	.	.	.	.
COc1ccccc1OCCNC(=O)c1cc(SC)ccc1Cl	.	.	.	.	?	.
CC(C)(C)c1cc(C=C(C#N)C#N)cc(C(C)(C)C)c1O	/	.	/	.	?	/
Cc1cc(=O)oc2cc(OCC(=O)N3CCOCC3)ccc12	.	.	.	.	.	.
O=C(Nc1ccc(Cl)cc1)c1cc2nc(-c3ccco3)cc(C(F)(F)F)n2n1	.	.	.	.	.	.
O=C(NCCN1CCOCC1)c1cc(-c2ccc(Cl)cc2Cl)on1	20	.	.	.	.	50
CC1(C)CC(=O)C(C=NC(CCC(N)=O)C(=O)O)=C(O)C1 (centres undefined)	.	.	.	.	.	.
SMILES	Cycloheximide cs	AmpC inh no detg	SARS PLP yeast	AMA1-RON2 inh	AmpC detergent	Shiga inhibitor
COc1ccc(-n2nc(C(=O)NCC(=O)N3CCCCCC3)c3ccccc3c2=O)c(OC)c1	16	.	.	.	.	.
CCC(C)C(=O)Nc1ncc2c(n1)CC(c1cccs1)CC2=O (centres undefined)	.	.	.	.	.	.
C=CC(=O)Nc1cccc(Oc2ncnc3[nH]cc(-c4cnc5ccccc5c4)c23)c1	/	.	.	.	/	/
CCN(c1ccccc1)S(=O)(=O)c1ccc(C(=O)N(C)Cc2cccs2)cc1	/	.	.	.	/	/
COC(=O)c1c(NC(=O)C2C3CCC(C3)C2C(=O)O)sc2c1CCCCC2 (centres undefined)	.	.	.	.	.	51
COc1ccc(OC)c(NC(=O)CSC2=Nc3ccccc3C3=NC(CCC(=O)NCc4ccco4)C(=O)N23)c1 (centres undefined)	/	/	/	/	.	/
CCC(C)(C)NC(=O)C(c1cccc(OC)c1OC)N(Cc1ccc(OC)cc1)C(=O)CCC(=O)Nc1cc(C)on1 (centres undefined)	.	.	.	.	.	.
Cc1cccc(NC(=O)c2sc3nc(C)nc(N4CCOCC4)c3c2C)c1	/	/	/	.	/	/
CN1CCN(C(=S)NCCc2ccccc2)CC1	35	.	.	.	.	.
Cc1noc(C)c1-c1nc(CSc2ccccc2)no1	20.9	.	.	.	.	.
CC(=O)N1CCN(c2ccc(NC(=O)c3ccco3)cc2)CC1	.	.	.	.	?	72
Cc1cc(=O)[nH]c(SCC(=O)c2ccc3c(c2)NC(=O)CO3)n1	.	.	.	.	.	.
Cn1nnnc1SCc1nnc(-c2ccccc2Br)o1	33	.	.	.	.	86
CSc1nc2sc3c(c2c(=O)n1C)CCC3	.	.	.	.	.	.
COc1ccccc1/C=C/C=N/NC(=O)c1cccs1	44	.	.	.	.	116
CCOc1cc(/C=C2/COc3ccccc3C2=O)ccc1OCC(=O)N(C)C	.	.	.	.	.	.
O=[N+]([O-])c1ccc2nc(-c3ccc(Cl)cc3)[nH]c2c1	92	.	.	.	?	+
O=C(CSc1ccc2nnc(-c3ccc(Cl)cc3)n2n1)N1CCCc2ccccc21	16.8	.	.	.	.	.
Cc1ccc(C=Nc2ccccc2C(N)=O)o1	61	.	.	.	.	61
CCOC(=O)C1C(=O)C=C(c2ccc(NS(C)(=O)=O)cc2)CC1c1ccco1 (centres undefined)	.	.	.	.	.	.
O=[N+]([O-])c1cccc(-c2nnc(-c3ccccc3)o2)c1	45	.	.	.	.	67
Cc1cccc(-n2ncc3c(N4CCC(C)CC4)ncnc32)c1	68	.	.	.	?	95
Cc1cccc(OCC(=O)Nc2ccc3c(c2)OCO3)c1C	55	.	.	.	.	.
Cc1ccnc(NC(=O)c2ccccc2NC(=O)C(C)(C)C)c1	.	.	.	.	?	.
COc1cc(-c2cc(C(=O)Nc3cccc(C(C)=O)c3)c3ccccc3n2)cc(OC)c1OC	18	.	.	.	.	.
SMILES	Cycloheximide cs	AmpC inh no detg	SARS PLP yeast	AMA1-RON2 inh	AmpC detergent	Shiga inhibitor
O=C(Nc1ccccc1F)C(Cc1ccccc1)n1cccc1 (centres undefined)	/	/	/	/	.	/
CN(NC(=O)c1ccccc1F)c1ccc([N+](=O)[O-])cn1	.	.	.	.	.	.
O=S(=O)(c1cccc(-c2nnc(SCc3nc4ccccc4s3)o2)c1)N1CCOCC1	97.3	.	.	.	.	128.2
CC(=O)Nc1ccc(Nc2cc(C)nc3c(-c4ccc(Cl)cc4)c(C)nn23)cc1	.	.	.	.[2.32 µM]	.	.
CCOC(=O)C1CCCN(C(=O)c2ccc3ncsc3c2)C1 (centres undefined)	/	.	.	.	/	/
Cc1ccc(-c2cc(C(=O)N3CCN(c4ncccn4)CC3)c3ccccc3n2)cc1	49	.	.	.	.	.
Cc1nc2ccc(NC(=O)Cc3c(F)cccc3Cl)cc2s1	31	.	.	.	?	53
